Earlier results as cited in PubChem BioAssay AID977611.
In all, about 3,900 compounds went through this assay and about 3,900 (100%) were called active. The limit is not given here; nearly all actives have Kd up to about 4200 µM. So high a share suggests a set chosen from earlier hits. The list shows a part of the results. Numbered stars: 1 amine (or outer) side, 2 acyl side, 3 side chain; on linkers, the order of the positions; unused ones are H or OH. Where a SMILES comes first, the peptide text is derived from it. Square brackets hold non-standard residues; d marks the D form. Peptide text beside a SMILES is read from it. [ ]: non-standard residue; d: D form. Lys(Me3) = C[N+](C)(C)CCCC[C@H](N)C(=O)O; Orn(CH(NH2)2) = NC(N)NCCC[C@H](N)C(=O)O; X2 = CNC(N)NCCC[C@H](N[*:1])C(=O)[*:2]

Assay: PubChem AID 977611
Conditions: PDB protein-ligand complexes, literature Kd

## Oc1ccccc1CNc1cc(NCc2ccccc2O)ncn1
protein: Caspase-6, PDB entry 4nbn
  Kd: 44 µM (active)

## Cc1cccnc1NCc1ccccc1O
protein: proCaspase-6, PDB entry 4nbk
  Kd: 136 µM (active)

## C[C@@H]1OC[C@@H](O)[C@H](O)[C@@H]1O
protein: PUTATIVE FUCOSE-BINDING LECTIN PROTEIN(R17A mutant), PDB entry 3zi8
  Kd: 2.2 µM (active)

## C=C(CC[C@]12O[C@H](C(=O)O)[C@@](O)(C(=O)O)[C@](C(=O)O)(O1)[C@H](OC(=O)/C=C/[C@@H](C)C[C@@H](C)CC)[C@H]2O)[C@@H](OC(C)=O)[C@H](C)Cc1ccccc1
protein: Dehydrosqualene synthase, PDB entry 3vje
  Kd: 0.0097 µM (active)
protein: Squalene synthase, PDB entry 3vjc
  Kd: 0.0189 µM (active)

## C=CCN(Cc1ccccc1C(=O)NCc1ccc(OC)cc1)Cc1ccc2c(c1C(=O)O)OC[C@H](CCC(=O)O)O2
protein: INTEGRASE, PDB entry 4ceb
  Kd: 1080 µM (active)

## COc1ccc(CNC(=O)c2cc3ccccc3cc2CN(C)Cc2cccc(OC)c2C(=O)O)cc1
protein: HIV integrase, PDB entry 4cig
  Kd: 214 µM (active)

## COc1ccc(CNC(=O)c2cc3c(cc2CN(C)Cc2cccc(OC)c2C(=O)O)OCO3)cc1
protein: HIV integrase, PDB entry 4cjr
  Kd: 793 µM (active)

## O=C(O)CCC(=O)C1=CC=C[C@@H](O)[C@@H]1C(=O)O
protein: E. Coli 2-succinyl-6-hydroxy-2,4-cyclohexadiene-1-carboxylate synthase (MenH), PDB entry 4myd
  Kd: 28 µM (active)

## Nc1ccc(C(=O)N[C@@H](C(=O)NO)c2ccc(-n3cccn3)cc2)cc1
protein: M17 leucyl aminopeptidase A-M17, PDB entry 4r7m
  Kd: 0.011 µM (active)

## COC(=O)N1CC[C@@H]2[C@H]1CCC[C@@]2(O)C#Cc1cccc(C)c1
protein: Metabotropic glutamate receptor 5, Lysozyme, Metabotropic glutamate receptor 5 chimera, PDB entry 4oo9
  Kd: 0.00086 µM (active)

## CO[C@@H]1O[C@@H](C(=O)O)[C@@H](O[C@H]2O[C@H](COS(O)(O)O)[C@@H](O)[C@H](O)[C@H]2NS(O)(O)O)[C@H](O)[C@H]1OS(O)(O)O
protein: Fibroblast growth factor 2 FGF2, PDB entry 4oef
  Kd: 17.5 µM (active)

## O=C(O)[C@@H]1O[C@@H](O)[C@H](OS(O)(O)O)[C@@H](O)[C@@H]1O[C@H]1O[C@H](COS(O)(O)O)[C@@H](O[C@@H]2O[C@@H](C(=O)O)[C@@H](O[C@H]3O[C@H](COS(O)(O)O)[C@@H](O[C@@H]4O[C@@H](C(=O)O)[C@@H](O[C@H]5O[C@H](COS(O)(O)O)[C@@H](O)[C@H](O)[C@H]5NS(O)(O)O)[C@H](O)[C@H]4OS(O)(O)O)[C@H](O)[C@H]3NS(O)(O)O)[C@H](O)[C@H]2OS(O)(O)O)[C@H](O)[C@H]1NS(O)(O)O
protein: SONIC HEDGEHOG PROTEIN, PDB entry 4c4n
  Kd: 0.8 µM (active)

## CO[C@@H]1O[C@@H](C(=O)O)[C@@H](O[C@H]2O[C@H](CO)[C@@H](O)[C@H](OS(O)(O)O)[C@H]2NS(O)(O)O)[C@H](O)[C@H]1OS(O)(O)O
protein: Fibroblast growth factor 2 FGF2, PDB entry 4oee
  Kd: 1.73 µM (active)

## CO[C@@H]1O[C@@H](C(=O)O)[C@@H](O[C@H]2O[C@H](COS(O)(O)O)[C@@H](O)[C@H](OS(O)(O)O)[C@H]2NS(O)(O)O)[C@H](O)[C@H]1OS(O)(O)O
protein: Fibroblast growth factor 2 FGF2, PDB entry 4oeg
  Kd: 9.01 µM (active)

## O=C(O)[C@H]1CCCN1C(=O)CCCCC(=O)N1CCC[C@@H]1C(=O)O
protein: Serum Amyloid P Component, PDB entry 4avt
  Kd: 0.0088 µM (active)

## CC(C)[C@@H]1NC(=O)[C@@H](NC(=O)[C@H](Cc2ccc(O)cc2)NC(=O)[C@@H]2CCCN2C(=O)[C@H](C)N)CSSC[C@@H](C(N)=O)NC(=O)[C@H](CO)NC(=O)[C@H](Cc2c[nH]c3ccccc23)NC(=O)[C@H](CO)NC(=O)CCNC(=O)[C@H](CCCN=C(N)N)NC(=O)[C@H](Cc2ccc(O)cc2)NC1=O
protein: Ephrin type-A receptor 4 EphA4 LBD, PDB entry 4w4z
  Kd: 0.03 µM (active)

## CC(C)[C@@H]1NC(=O)[C@@H](NC(=O)[C@H](Cc2ccc(O)cc2)NC(=O)[C@@H]2CCCN2C(=O)[C@H](C)N)CSSC[C@@H](C(=O)O)NC(=O)[C@H](CO)NC(=O)[C@H](Cc2c[nH]c3ccccc23)NC(=O)[C@H](CO)NC(=O)CNC(=O)[C@H](CCCN=C(N)N)NC(=O)[C@H](Cc2ccc(O)cc2)NC1=O
protein: Ephrin type-A receptor 4 EphA4 LBD, PDB entry 4w50
  Kd: 1.4 µM (active)

## C[C@H](N)C(=O)N[C@@H](CCCNC(N)N)C(=O)N[C@H](C(=O)N[C@@H](CCCCN)C(=O)N[C@@H](CCC(N)=O)C(=O)N[C@H](C(=O)N[C@@H](C)C(=O)N[C@@H](CCCNC(N)N)C(=O)N[C@@H](CCCC[N+](C)(C)C)C(=O)N[C@@H](CO)C(=O)O)[C@@H](C)O)[C@@H](C)O
protein: Histone-lysine N-methyltransferase NSD3, PDB entry 4gng
  Kd: 290 µM (active)

## C[C@H](NC(=O)[C@@H](NC(=O)[C@H](CCC(N)=O)NC(=O)[C@H](CCCCN)NC(=O)[C@@H](N)[C@@H](C)O)[C@@H](C)O)C(=O)N[C@@H](CCCNC(N)N)C(=O)N[C@@H](CCCC[N+](C)(C)C)C(=O)N[C@@H](CO)C(=O)O (H-TKQTA[Orn(CH(NH2)2)][Lys(Me3)]S-OH)
protein: SHH1 SAWADEE, PDB entry 4iur
  Kd: 2.63 µM (active)

## CNC(N)NCCC[C@H](NC(=O)[C@H](C)N)C(=O)N[C@H](C(=O)N[C@@H](CCCC[N+](C)(C)C)C(=O)N[C@@H](CCC(N)=O)C(=O)N[C@H](C(=O)N[C@@H](C)C(=O)N[C@@H](CCCNC(N)N)C(=O)N[C@@H](CCCCN)C(=O)N[C@@H](C)C(=O)N[C@@H](C)C(=O)NCC(=O)O)[C@@H](C)O)[C@@H](C)O (stereo partly specified) (H-A[X2]T[Lys(Me3)]QTA[Orn(CH(NH2)2)]KAAG-OH)
protein: RAG2-PHD, PDB entry 2v85
  Kd: 34.6 µM (active)

## CC(C)C[C@H](N)C(=O)N[C@@H](C)C(=O)N[C@H](C(=O)N[C@@H](CCCCN)C(=O)N[C@@H](C)C(=O)N[C@@H](C)C(=O)N[C@@H](CCCNC(N)N)C(=O)N[C@@H](CCCC[N+](C)(C)C)C(=O)N[C@@H](CO)C(=O)O)[C@@H](C)O (H-LATKAA[Orn(CH(NH2)2)][Lys(Me3)]S-OH)
protein: Polycomb protein, PDB entry 1pdq
  Kd: 5 µM (active)

## C[C@H](NC(=O)[C@@H](NC(=O)[C@H](CCC(N)=O)NC(=O)[C@@H](N)CCCCN)[C@@H](C)O)C(=O)N[C@@H](CCCNC(N)N)C(=O)N[C@@H](CCCC[N+](C)(C)C)C(=O)N[C@@H](CO)C(=O)O (H-KQTA[Orn(CH(NH2)2)][Lys(Me3)]S-OH)
protein: Chromo domain-containing protein 1, Chp1, PDB entry 3g7l
  Kd: 0.19 µM (active)

## C[C@H](N)C(=O)N[C@@H](CCCNC(N)N)C(=O)N[C@H](C(=O)N[C@@H](CCCC[N+](C)(C)C)C(=O)N[C@@H](CCC(N)=O)C(=O)N[C@H](C(=O)N[C@@H](C)C(=O)N[C@@H](CCCNC(N)N)C(=O)N[C@@H](CCCCN)C(=O)N[C@@H](CO)C(=O)N[C@H](C=O)[C@@H](C)O)[C@@H](C)O)[C@@H](C)O
protein: Inhibitor of growth protein 4( ING4) PHD domain, PDB entry 2pnx
  Kd: 7.9 µM (active)

## N[C@H]1[C@H](O[C@H]2[C@H](O)[C@@H](N)[C@H](O[C@H]3[C@H](O)[C@@H](N)[C@H](O[C@H]4[C@H](O)[C@@H](N)[C@H](O[C@H]5[C@H](O)[C@@H](N)C(=O)O[C@@H]5CO)O[C@@H]4CO)O[C@@H]3CO)O[C@@H]2CO)O[C@H](CO)[C@@H](O)[C@@H]1O
protein: Ostrinia furnacalis Group I chitinase catalytic domain, PDB entry 3wqw
  Kd: 5.9 µM (active)

## N[C@@H]1[C@@H](O)[C@H](O[C@@H]2O[C@H](CO)[C@@H](O[C@@H]3O[C@H](CO)[C@@H](O[C@@H]4O[C@H](CO)[C@@H](O[C@@H]5O[C@H](CO)[C@@H](O)[C@H](O)[C@H]5N)[C@H](O)[C@H]4N)[C@H](O)[C@H]3N)[C@H](O)[C@H]2N)[C@@H](CO)O[C@H]1O
protein: Ostrinia furnacalis Group I chitinase catalytic domain, PDB entry 3wqv
  Kd: 6.2 µM (active)
